# Source: PubChem BioAssay (Tox21)
# Where “and” joins values, the source holds several entries; their conditions need not be identical. Equal entries are not always repeated. Records with an inconclusive call do not appear. A number with no mark means an inactive call. Calls of active or inactive are those of the source. Calls come from the whole dose curve; as a rule, active = well fitted cell-killing curve with a large enough effect in the repeat runs; inconclusive = weak or mixed curves, or effect the other way; inactive = flat fitted curve, though single readings scatter.
# Assay: cAMP Responsive Elements (CRE) small molecule agonists, cell-based qHTS assay: qHTS cell viability counter screen (AID 2060914);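 note: viability read after 3 h of compound exposure; nearly all actives have a fitted effect of over 50% in size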
# Settings: CRE-bla HEK293T viability, CellTiter-Glo luminescence, 5 h; series mostly up to 92.4 µM; activity change, negative = cytotoxicity: at the top concentration
# Text: National Center for Advancing Translational Sciences [NCATS]
# Division of Preclinical Innovation [DPI]
# U.S. Environmental Protection Agency [EPA]
# National Institutes of Environmental Health Sciences [NIEHS]
# National Toxicology Program [NTP]
# U.S. Food and Drug Administration [FDA]
# CREB (cyclic-AMP Responsive Element Binding Protein) is a cellular transcription factor. It binds to certain DNA sequences called cAMP Responsive Elements (CRE) and regulates the transcription of the genes. […] This cell line can be used to find agonists/antagonists of the cyclic AMP signaling pathway. The activation of the report gene under culture conditions can be detected by fluorescence intensity. This cell line has been used to screen the Tox21 10K compound library to identify agonists that induce oxidative stress. The cytotoxicity of the Tox21 compound library against the CRE-bla cell line was tested in parallel by measuring the cell viability using CellTiter-Glo assay (Promega, Madison, WI) in the same wells.
# Tox21 Assay Protocol Summary:
# CRE-bla Hek 293T cells were suspended in assay medium (DMEM containing 10% dialyzed FBS, 0.1 mM NEAA, 1 mM sodium pyruvate and 25 mM HEPES) and dispensed at 2,000 cells/5 uL /well into 1536-well black wall/clear bottom plates using a Multidrop Combi (ThermoFisher Scientific, Waltham, MA) dispenser. After the assay plates were incubated at 37 C/5% CO2 for 18 hrs, 23 nL of compounds dissolved in DMSO, positive controls or DMSO only was transferred to the assay plate by a pintool workstation (Kalypsys, San Diego, CA). After the plates were incubated at 37 C/5% CO2 for 3 hrs, 1 uL of LiveBLAzer B/G FRET substrate (Invitrogen, Carlsbad, CA) was added to each well using Bioraptr Flying Reagent Dispenser (FRD, Aurora Discovery, San Diego, CA). The plates were incubated at room temperature for 2 h, then fluorescence intensities were measured using an Envision plate reader (PerkinElmer, Shelton, CT) at Excitation 405nm, Emission 460nm and 530nm. The % activity was determined from the ratio of 460nm/530nm. For cell viability readout that measures cytotoxicity, 4 uL /well of CellTiter-Glo reagent was added into the assay plates using Bioraptr FRD. After 30 min incubation at room temperature, the luminescence intensity in the assay plates was measured using a ViewLux (PerkinElmer, Shelton, CT) plate reader.
# % is set by controls: 0 for no effect and ±100 for the full control effect; potency is the fitted concentration of half-maximal effect.
Compound,"activity change, negative = cytotoxicity",Potency
CCCCCCCCS(=O)(=O)O,15.1%,
CO/N=C(/C(=O)N[C@@H]1C(=O)N2C(C(=O)O)=C(COC(N)=O)CS[C@H]12)c1ccco1,-4.6%,
c1ccc(COCc2ccccc2)cc1,-6.31%,
c1ccc(OCc2ccc(CCCN3CCOCC3)cc2)cc1,-12.3% [at 42.5 µM],
CCOc1ccc(OCC)c(Cl)c1,0.918%,
O=C(O)/C=C/c1ccc(O)c(O)c1,4.42%,
CO[Si](CCCNCCNCCN)(OC)OC,22.2%,
CC(C)Nc1nc(N)nc(Cl)n1,11%,
N#CCC(=O)O,,inactive
CCCCCCCCCCCCc1ccccc1O,,60.3 µM (active) and 54.5 µM (active)
O=C1c2c(O)ccc(O)c2C(=O)c2c(NCCNCCO)ccc(NCCNCCO)c21,6.64% [at 42.5 µM],
COC(=O)CCC(=O)OC,,inactive
CC(COc1ccccc1)N(CCCl)Cc1ccccc1 (stereo not given),-2.7%,
CC(=O)OCc1ccccc1,,inactive
CCCCC(CC)COCCC#N (stereo not given),-1.54%,
Cc1cc(=O)oc2cc(O[C@@H]3SC[C@@H](O)[C@H](O)[C@H]3O)ccc12,10.4% [at 42.5 µM],
O=S(=O)(O)c1ccc2cc(O)c(S(=O)(=O)O)cc2c1,5.24%,
CCOC(=O)CC(C)O (stereo not given),1.11%,
OCCN(CCO)c1cccc(Cl)c1,2.48%,
Cc1cccn2c(=O)c(-c3nnn[nH]3)cnc12,-13.9% [at 18.9 µM],

Compound,"activity change, negative = cytotoxicity",Potency
CCCCC(CC)COCCO (stereo not given),-3.42%,
Cc1c(C)c2c(c(C)c1OC(=O)c1cccnc1)CC[C@@](C)(CCC[C@H](C)CCC[C@H](C)CCCC(C)C)O2,8.3% [at 42.5 µM],
CC(C)(C)CC(C)(C)c1ccc(O)c(-n2nc3ccccc3n2)c1,,9.69 µM (active)
N=C(N)S(=O)O,2.78%,
C1COC1,6.63%,
O=C1NC2CCCCN2C12CCN(CCCN1c3ccccc3CCc3ccc(Cl)cc31)CC2 (stereo not given),-0.694% [at 42.5 µM],
OCCOCC#CCOCCO,-3.14%,
C=C(C)C(=O)OCCCCCCCCCCCCCCCCCC,2.15% [at 18.9 µM],
CCCCCC#CC(=O)OC,1.44%,
OCC(CO)(CBr)CBr,,inactive
ClC(Cl)(Br)Br,4.96%,
CO[Si](CCCS)(OC)OC,-9.92%,
CCCOC(C(=O)OC1CCN(C)CC1)(c1ccccc1)c1ccccc1,-12.4% [at 42.5 µM],
O=C1c2c(O)cccc2Cc2cccc(O)c21,,inactive
CCCCCCCCCCCCOCCO,,inactive
CCC(O)C(C)(C)C (stereo not given),-12%,
CCCCCCCC/C=C\CCCCCCCC(=O)OCCOC(=O)CCCCCCC/C=C\CCCCCCCC,5.84%,
O=C(O)CCC(=O)Nc1ccc(S(=O)(=O)Nc2nccs2)cc1,2.23% [at 42.5 µM],
O=S(=O)(c1ccc(OCc2ccccc2)cc1)c1ccccc1O,-12.7%,
CC(C)OC(=O)C(C)N(C(=O)c1ccccc1)c1ccc(F)c(Cl)c1 (stereo not given),-0.623%,
